Data from publication PMC5540273 (PLoS ONE, 2017).

Legend:
Settings in all cases: concentration: 1 μM, replicates: in singlicate; n = 1
MEK5 = system: T1, MEK5
T1 construct: gene MAP2K5

MEK6 = system: T2, MEK6
T2 construct: gene MAP2K6

MELK = system: MELK
MERTK = system: MERTK
MET = system: MET
MINK = system: T3, MINK
T3 construct: gene MINK1

MKK7 = system: MKK7
MKNK1 = system: MKNK1
MKNK2 = system: MKNK2
MLCK = system: T4, MLCK
T4 construct: gene MYLK3
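Further: KINOMEscan kinase panel screen.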

SMILES | %Inh (MEK5) [%] | %Inh (MEK6) [%] | %Inh (MELK) [%] | %Inh (MERTK) [%] | %Inh (MET) [%] | %Inh (MINK) [%] | %Inh (MKK7) [%] | %Inh (MKNK1) [%] | %Inh (MKNK2) [%] | %Inh (MLCK) [%]
CN1CCN(CCCNc2nccc(-c3c(-c4ccc(F)cc4)nn4cc(C(F)(F)F)ccc34)n2)CC1 [GW621581] | 25 | 0 | 0 | 26 | 0 | 17 | 0 | 0 | 1 | 4
Nc1ncc(-c2ccc3nccc(-c4ccncc4)c3c2)cc1S(=O)(=O)N1CCOCC1 [GSK1627798] | 15 | 0 | 0 | 12 | 0 | 10 | 5 | 0 | 3 | 0
CCc1ccc(-c2ccc3c(c2)-c2c(cnn2C)S(=O)(=O)N3C)cc1 | 0 | 0 | 0 | 0 | 26 | 0 | 0 | 0 | 0 | 1
COc1cccc(C2=C(Nc3ccc(Cl)c(C(=O)O)c3)C(=O)NC2=O)c1 [SB-390769] | 18 | 0 | 7 | 0 | 8 | 100 | 18 | 4 | 5 | 100
Clc1ccc(-c2nn3ncccc3c2-c2ccnc(Nc3ccc4c(c3)OCCO4)n2)cc1 [GW829116] | 33 | 20 | 0 | 0 | 0 | 23 | 0 | 0 | 0 | 0
Cn1cc(-c2ccc3c(c2)CCN3C(=O)Cc2cccc(F)c2)c2c(N)ncnc21 [GSK2603358] | 99.9 | 0 | 9 | 49 | 61 | 0 | 32 | 2 | 21 | 16
Nc1ncc(-c2cccnc2)c2scc(-c3ccc4c(c3)CCN4C(=O)Cc3ccccc3)c12 [GSK683281] | 99.7 | 0 | 100 | 69 | 33 | 41 | 30 | 5 | 15 | 14
CSc1cccc2c(-c3ccncn3)c(-c3ccc(F)cc3)nn12 [GW514786] | 15 | 0 | 20 | 39 | 23 | 5 | 0 | 14 | 1 | 0
Cc1ccc(F)c(C(=O)Nc2cccc(-c3nn4ccccc4c3-c3ccnc(Nc4cccc(F)c4)n3)c2)c1F [GSK361061] | 95 | 18 | 12 | 75 | 58 | 17 | 10 | 21 | 0 | 5
COc1cccc(-c2ccc3c(NC(=O)C4CC4)n[nH]c3n2)c1 [SB-710903] | 61 | 0 | 0 | 38 | 28 | 76 | 0 | 32 | 21 | 47
CN(c1ccc(NC(=O)Nc2cc(C(F)(F)F)ccc2F)cc1)c1ccnc(Nc2ccc(S(N)(=O)=O)cc2)n1 [GW809893] | 98.8 | 100 | 12 | 98.2 | 88 | 76 | 2 | 50 | 98.9 | 28
COc1cc2c(cc1OCCN1CCNCC1)ncc1c3ccc(C#N)cc3[nH]c21 | 99.6 | 0 | 35 | 0 | 5 | 86 | 12 | 100 | 99 | 97.5
Cl.Cl.NCC(NC(=O)c1cc(-c2ccccc2)c(-c2ccnc3[nH]ccc23)s1)c1ccccc1 (stereo not shown) [GSK1321561] | 19 | 6 | 37 | 44 | 3 | 90.7 | 17 | 20 | 19 | 40
Fc1ccc(-c2ncn(C3CCNCC3)c2-c2ccnc(Oc3ccc(-c4ccccc4)cc3)n2)cc1 [SB-245391] | 17 | 29 | 27 | 0 | 50 | 30 | 11 | 0 | 10 | 0
Cl.NC(=O)c1cccc(Nc2nccc(Nc3ccc(Oc4c(Cl)cccc4Cl)c(Cl)c3)n2)c1 [GW659009] | 97.5 | 0 | 0 | 0 | 0 | 90.2 | 17 | 0 | 1 | 0
O=C(NC1CCN(c2ccnc(Nc3ccc(F)cc3)n2)C1)c1cc2ccccc2s1 (stereo not shown) [GSK1379716] | 8 | 1 | 0 | 38 | 0 | 0 | 0 | 3 | 7 | 8

SMILES | %Inh (MEK5) [%] | %Inh (MEK6) [%] | %Inh (MELK) [%] | %Inh (MERTK) [%] | %Inh (MET) [%] | %Inh (MINK) [%] | %Inh (MKK7) [%] | %Inh (MKNK1) [%] | %Inh (MKNK2) [%] | %Inh (MLCK) [%]
O=C(Nc1cccc(-c2nn3ccccc3c2-c2ccnc(Nc3cccc(C(F)(F)F)c3)n2)c1)c1c(F)cccc1F [GSK292658] | 80 | 0 | 0 | 37 | 0 | 2 | 0 | 0 | 1 | 0
CN(C)Cc1ccc(-c2ccc3c(Nc4ccc(Oc5ccccn5)cc4)ccnc3c2)o1 [GW567148] | 100 | 0 | 0 | 38 | 12 | 36 | 0 | 0 | 38 | 0
NCCCC(NC(=O)c1cc(Br)c(-c2ccnc3[nH]ccc23)s1)c1ccccc1.O=C(O)C(F)(F)F.O=C(O)C(F)(F)F (stereo not shown) [GSK1287544] | 7 | 0 | 54 | 55 | 6 | 27 | 16 | 0 | 83 | 47
COc1ccc(Nc2nccc(NCCNC(=O)c3cc4ccccc4s3)n2)cc1 [GSK1379896] | 33 | 0 | 0 | 24 | 0 | 2 | 0 | 0 | 0 | 0
c1ccc(-c2n[nH]cc2Nc2ccnc3ccccc23)nc1 [GW694077] | 31 | 8 | 21 | 0 | 100 | 61 | 0 | 13 | 85 | 2
CC(=O)N1CCN(c2ccc(Nc3nccc(-c4sc(C(C)C)nc4-c4cccc(NS(=O)(=O)c5cccc(Cl)c5)c4)n3)cn2)CC1 [GSK1660437] | 99.8 | 0 | 57 | 44 | 0 | 18 | 0 | 7 | 51 | 0
Cc1ccc(C(=O)Nc2ccc(Nc3ccnc4cc(-c5nccs5)ccc34)cc2O)cc1.Cl [GW494702] | 99.9 | 0 | 1 | 24 | 0 | 47 | 0 | 22 | 8 | 12
CCn1c(-c2nonc2N)nc2c(C#CC(C)(C)O)nc(OC[C@H](N)c3ccccc3)cc21 [GSK943949] | 0 | 0 | 63 | 21 | 0 | 5 | 0 | 5 | 0 | 34
CC(=O)Nc1nc2cnc(Nc3cc(NC(=O)c4cccc(C5(C#N)CC5)c4Cl)ccc3C)nc2s1 | 12 | 25 | 0 | 17 | 8 | 0 | 10 | 16 | 0 | 0
C[C@@H]1CC[C@@H](C(=O)Nc2ccccc2)CN1c1cc(-c2ccc3c(N)n[nH]c3c2)nc(N)n1 [GSK2286062] | 4 | 8 | 31 | 39 | 0 | 9 | 0 | 0 | 12 | 16
O=C(Nc1cccc(Oc2ccc3nc(NC(=O)C4CC4)cn3n2)c1)c1ccccc1C(F)(F)F | 99.8 | 14 | 15 | 26 | 7 | 2 | 0 | 0 | 0 | 0
CCCCc1nn2ncccc2c1-c1ccnc(Nc2ccc(N3CCN(C)CC3)cc2)n1 [GW684941] | 98.9 | 0 | 0 | 56 | 8 | 43 | 0 | 9 | 64 | 0
COC(=O)Nc1nc2cc(Oc3ccc(NC(=O)Nc4cc(C(F)(F)F)ccc4F)cn3)ccc2[nH]1.Cl.Cl [GW681170] | 51 | 0 | 6 | 95.7 | 73 | 18 | 0 | 36 | 88 | 0
COc1cccc(NC(=O)NC2CCN(c3ccnc(Nc4cc(OC)c(OC)c(OC)c4)n3)C2)c1 (stereo not shown) [GSK1379763] | 99.9 | 0 | 0 | 15 | 0 | 0 | 0 | 36 | 65 | 0
Nc1ncnc2c1nc(-c1ccccc1)n2-c1ccccc1 [SKF-97293] | 32 | 27 | 0 | 0 | 10 | 16 | 38 | 0 | 18 | 23
